From PubChem
Rce1 inhib = inhibitors of yeast Ras-converting enzyme; Q03530; yeast membranes, quenched prenylated peptide cleavage fluorescence; calls only; actives 0.27% (n = 290,000); AID 2563;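 active = fall in fluorescence gain of 50% or more versus controls, with final raw signal at or below 3038400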;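 note: plate controls were neutral control wells for no effect and wells lacking membranes for full effect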
TMEM16A inh = inhibitors of mouse TMEM16A calcium-activated chloride channel. Q8BHY3. HEK293 TMEM16A/YFP iodide influx fluorescence, ionomycin. normalized B-score (activity score, 25-100; higher = stronger inhibition) at 10 µM. actives 1.2% (n = 310,000). AID 588511;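 active = ratio plate-corrected score three or more library SD toward inhibition, starting fluorescence score within five deviations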;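 note: score derived from kinetic fluorescence span divided by baseline fluorescence per well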
TMEM16A act = activates or potentiates the mouse TMEM16A chloride channel; HEK293 TMEM16A/YFP-H148Q/I152L, iodide quench fluorescence; active compounds read low; Q8BHY3; AID 623877; actives 0.3% (n = 340,000); B-score at 10 µM;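 active = fluorescence-ratio B-score plate-corrected deviation score at least 3 library SD below zero, with starting fluorescence score within 5 deviations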;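 note: channel opened by trigger with iodide after compound preincubation; score built on the fluorescence ratio of max minus min over baseline; more negative score means more quench and so TMEM16A activation or potentiation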
CHT block = inhibits the human high affinity choline transporter | Q9GZV3 | CHT-expressing cells, membrane potential dye, choline response; active compounds read low | B-score at 10 µM | actives 0.86% (n = 310,000);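 active = B-score over 3 SD under the library average, and starting fluorescence ratio not unusually high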;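 note: choline stimulus applied at its EC90 after an EC20 pre-addition; B-score computed on integrated fluorescence ratio after choline addition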
Kir21 inh = blocks the mouse Kir2.1 inward-rectifier potassium channel. AID 1672. P35561. HEK293-Kir2.1, FluxOR thallium flux fluorescence; active compounds read low. B-score at 10 µM. actives 0.85% (n = 310,000);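 active = fluorescence ratio B-score at or below minus 3 SD of library scores, with starting-brightness B-score within 2 SD, cut at about -4.2 in these data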;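 note: channel flux triggered by added potassium and thallium sulfate stimulus; B-score of peak minus minimum fluorescence over baseline after thallium stimulus; more negative B-score means stronger Kir2.1 block with less thallium influx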
Target sequence (P35561 whole entry, looked up): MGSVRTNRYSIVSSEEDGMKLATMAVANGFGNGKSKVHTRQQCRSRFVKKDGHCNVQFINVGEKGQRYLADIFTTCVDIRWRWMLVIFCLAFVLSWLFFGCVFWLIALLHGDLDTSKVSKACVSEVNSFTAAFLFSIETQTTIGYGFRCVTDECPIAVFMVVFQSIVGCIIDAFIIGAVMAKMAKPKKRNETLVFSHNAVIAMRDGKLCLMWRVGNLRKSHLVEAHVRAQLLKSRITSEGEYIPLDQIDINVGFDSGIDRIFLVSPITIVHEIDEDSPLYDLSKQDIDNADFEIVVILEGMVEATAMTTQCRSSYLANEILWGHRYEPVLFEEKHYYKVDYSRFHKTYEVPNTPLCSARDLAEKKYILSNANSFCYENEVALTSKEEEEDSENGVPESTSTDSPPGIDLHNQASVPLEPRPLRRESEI
CHT allo act = allosterically activates the human high affinity choline transporter | Q9GZV3 | actives 0.49% (n = 310,000) | B-score at 10 µM | CHT-expressing cells, membrane potential dye, choline EC20; active compounds read high; LV-AA mutant CHT in HEK293 cells;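 active = initial fluorescence not abnormally high and integrated response B-score, plate-corrected, over 3 SD above library mean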
An asterisk follows results filed as active; i = inactive; · = no result shown; + = active, no number. The list is not random: actives were taken first. Their share in the collection is about 3.2%.

SMILES	Rce1 inhib	TMEM16A inh	TMEM16A act	CHT block	Kir21 inh	CHT allo act
CC(OC(=O)c1ccco1)C(=O)Nc1ncc(Cl)cc1Cl (stereo not drawn)	·	·	i	·	·	·
Nc1cc(S(=O)(=O)Nc2cc(Cl)ccc2Cl)ccc1N1CCCC1	i	i	i	i	0.33	i
COC(=O)c1cccc(CSc2nc3ccccc3[nH]2)c1	i	25*	i	i	-1	i
CCOC(=O)CSC1=C(C#N)C(c2ccc(Cl)cc2)CC(=O)N1 (stereo not drawn)	i	i	i	i	-8.8*	i
Cc1c(N=Nc2c(-c3ccc([N+](=O)[O-])cc3)[nH]n(C(N)=S)c2=O)cccc1[N+](=O)[O-]	·	·	i	·	·	·
O=S(=O)(NCCc1ccccc1)c1ccc(Br)s1	i	i	i	i	-4.2*	i
CN1C(=O)C(c2ccccc2[N+](=O)[O-])C(=O)c2ccccc21 (stereo not drawn)	i	i	i	i	0	i
CCOC(=O)c1cnc2c(C#N)c(C)nn2c1C	i	i	-23*	i	1.7	i
Cc1ccc(Nc2cc(C)c3ccc(O)cc3n2)cc1C	i	i	i	i	-5.1*	i
COC(CN(C)C(=O)c1ccc(CS(=O)(=O)c2ccccc2C)o1)OC	i	i	i	i	0.76	i
COc1cc2nc(Nc3ccc(C)c(C)c3)nc(N)c2cc1OC	i	i	i	i	-4.7*	i
CC(C)C(c1nnnn1Cc1ccccc1)N(Cc1ccco1)Cc1cccs1 (stereo not drawn)	i	i	-14*	i	-1.8	i
Cc1csc(NC(=O)c2ccccc2O)n1	+	i	i	i	-3	i
COc1cccc(C(=O)OCC(=O)N2CCc3ccccc3C2)c1	·	·	i	·	·	·
O=C(O)C(Cc1ccccc1)N1C(=O)/C(=C/c2cccc3ccccc23)SC1=S (stereo not drawn)	·	100*	·	i	·	i
Cc1cccc(NS(=O)(=O)c2ccc(C3CCCCC3)cc2)c1	i	25*	i	i	0.01	i
COc1cc(/C=N/O)ccc1OCc1ccc(Cl)cc1	i	i	·	i	-0.47	i
COc1ccc(N(C)S(=O)(=O)c2ccc(Cl)c(C(=O)NNC(=O)c3ccccc3O)c2)cc1	·	·	i	·	·	·
Clc1cccc(CSc2nccn2-c2ccccc2)c1	i	i	i	i	-7.8*	i
CC(=O)N[C@@H](C)c1nc2ccccc2n1CCCN1CCN(c2nc(-c3ccc(C)cc3)cs2)CC1	+	i	i	i	0.02	i
CCCC(=O)N1CCN(c2ccc(NC(=O)c3cc4ccccc4o3)cc2Cl)CC1	+	100*	i	-7.4*	-0.71	i
Cc1ccccc1S(=O)(=O)c1cc(C#N)c(=O)[nH]c1N	+	i	i	i	0.72	i
Cc1ccccc1Nc1cc(C)c2c(O)cccc2n1	i	i	i	i	-7.2*	i
CCc1ccc2nc(N(CCN(C)C)C(=O)c3ccc4ccccc4c3)sc2c1	i	i	i	i	1.2	i
O=C(NCCCN1CCOCC1)c1cn(-c2ccccc2)nc1-c1cccs1	i	i	i	i	-4.5*	i
SMILES	Rce1 inhib	TMEM16A inh	TMEM16A act	CHT block	Kir21 inh	CHT allo act
CN1CCN(c2ccc([N+](=O)[O-])cc2C(=O)N2CCCCC2)CC1	i	i	i	i	-0.48	i
Cc1cc(NCCN2CCOCC2)n2c(nc3ccccc32)c1C#N	i	i	i	i	2.1	i
CCOP(=O)(OCC)C(NC(=O)C(F)(F)F)c1ccccc1 (stereo not drawn)	i	i	i	i	0.96	i
COc1ccc(C(=O)NC2CCCc3ccccc32)cc1Br (stereo not drawn)	i	i	i	i	0.59	i
COc1cccc(/C=C2/C(=O)NN(c3ccc(Br)cc3)C2=O)c1O	i	i	i	-6.9*	0.69	i
COc1ccc(CC(=O)Nc2cccc(-c3nnc(-c4ccc(C)cc4)o3)c2)cc1OC	i	25*	i	i	0.37	i
Cc1cccc(NC(=O)C2CCN(S(=O)(=O)c3c(C)nn(C)c3C)CC2)n1	i	i	i	i	-0.27	i
CCSc1ccc([C@@H]2[C@H]3C(=O)N(C)C(=O)[C@H]3[C@]3(C(=O)OC)CCCCN23)cc1	·	i	i	i	·	i
C=C(C(=O)c1ccccc1)C(c1ccccc1)C(C)C(=O)c1ccccc1 (stereo not drawn)	i	i	i	i	-4.4*	i
Cn1c(O)c(/C=N/NC(=O)c2cc3ccccc3cc2O)c2ccccc21	i	i	i	i	-6.3	i
Cc1nnc(SCc2nnc(-c3ccccc3Br)o2)s1	i	i	-7.9*	i	-1.9	i
COc1ccc2oc(C(=O)OC/C(O)=C(\C#N)c3nc4ccccc4[nH]3)c(C)c2c1	i	i	i	i	1.2	i
CCCCn1c(N)c(N(CCOC)C(=O)c2ccc(F)c(S(=O)(=O)N3CCOCC3)c2)c(=O)[nH]c1=O	i	i	i	i	3.3	i
CCCC1=NN(C(=O)C(=O)Nc2ccc(Br)cc2)C(O)(C(F)(F)F)C1 (stereo not drawn)	i	25*	i	i	-0.22	i
CC(C)CC(=O)Nc1nnc(CSCc2ccc(F)cc2)s1	i	i	i	i	-2	i
CCN(CC)CCCNc1nc(-c2ccccc2)nc2ccccc12	i	i	i	i	-1.5	i
Cc1ccc(C)c(/C=N/NC(=S)NCCc2ccccc2)c1	i	100*	i	i	-0.99	i
C=CCn1c(NCc2c[nH]c3ccccc23)nc2ccccc21	·	i	i	i	-5.6*	i
CCN(CC)CCNC(=O)c1ccc(NC(=O)Nc2cccc3ccccc23)cc1	i	i	i	i	0.71	i
Cc1cccc(-c2oc3ccccc3c2C#CCCO)c1	+	i	i	i	-0.2	i
